{"source": "PubChem BioAssay (NCATS)", "note": "Unmarked numbers belong to inactive results. Unless noted, calls follow the shape of the dose curve; as a rule, active = well fitted curve in either direction with a large enough effect (not every such curve was filed as active); inconclusive = small, poorly fitted or top-dose-only effect, or another doubt; inactive = flat fitted curve, though single readings scatter. Results filed as inconclusive are left out."}
{"molecular_target": "Lysosomal acid glucosylceramidase (Homo sapiens) (UniProt P04062)", "sequence (P04062 whole entry, looked up)": "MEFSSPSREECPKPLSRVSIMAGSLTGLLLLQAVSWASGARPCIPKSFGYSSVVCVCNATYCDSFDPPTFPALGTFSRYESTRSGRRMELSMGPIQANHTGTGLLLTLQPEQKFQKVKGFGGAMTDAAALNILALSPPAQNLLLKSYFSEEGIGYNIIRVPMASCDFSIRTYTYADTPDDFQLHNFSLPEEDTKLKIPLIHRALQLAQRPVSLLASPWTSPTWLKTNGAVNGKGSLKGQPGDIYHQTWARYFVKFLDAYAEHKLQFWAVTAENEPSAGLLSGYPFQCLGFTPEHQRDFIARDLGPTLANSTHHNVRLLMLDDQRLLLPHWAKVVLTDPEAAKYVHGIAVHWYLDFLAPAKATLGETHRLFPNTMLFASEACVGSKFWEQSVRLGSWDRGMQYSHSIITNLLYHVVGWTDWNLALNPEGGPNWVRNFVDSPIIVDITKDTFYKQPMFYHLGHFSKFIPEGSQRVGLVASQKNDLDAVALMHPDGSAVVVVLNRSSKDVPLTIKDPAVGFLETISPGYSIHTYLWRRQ", "assay": "Glucocerebrosidase-p2 (AID 348; in the data active = potency below about 10 µM; also: potency is read from the fitted curve at half-maximal effect)", "details": "purified GBA, blue fluorogenic substrate, 40 min", "how_it_was_run": "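Compounds titrated from 0.6 nM upwards against 0.2 nM enzyme in pH 5.9 citric acid/KH2PO4, taurocholate, tween-20; blue fluorogenic substrate 80 uM, 40 min room temperature, stopped and read Ex 365/Em 440 for AC50.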", "units": {"Potency": "µM"}}
{"compound": "Nc1nc(N)c(-c2cccc(C(F)(F)F)c2)c(Cc2cccc(C(F)(F)F)c2)n1", "Potency": "> 11.4"}
{"compound": "O=C(c1cc(C(F)(F)F)cc(C(F)(F)F)c1)N1CCC2(CCCN(c3ncccn3)C2)CC1", "Potency": "> 11.4"}
{"compound": "CN(C)c1ncc2ncc(=O)n(Cc3cccs3)c2n1", "Potency": "> 11.4"}
{"compound": "CCOc1ccc2nc3cc(N=Nc4ccc(N)nc4N)ccc3c(N)c2c1", "Potency": "> 11.4"}
{"test_system": "not listed separately", "assay": "AP1 Signaling Pathway (AID 357); also: % is scaled to controls: 0 for no effect and ±100 for the full control effect", "details": "ME-180 AP-1-bla reporter, EGF-induced, beta-lactamase ratio, 5 h; at 7.69 µM (top of the series) unless noted", "how_it_was_run": "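AP-1-bla ME-180 cells, Opti-MEM + 0.5% dialyzed FBS, plated overnight 37 °C. Cpd titration + EC50 EGF, 5 h 37 °C. CCF4 2.5 h RT; ex 405, em 460/530 ratio → %activity, AC50.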", "units": {"activity change, negative = inhibition": "%"}}
{"compound": "Nc1nc(N)c(-c2cccc(C(F)(F)F)c2)c(Cc2cccc(C(F)(F)F)c2)n1", "activity change, negative = inhibition": 11.9}
{"compound": "O=C(c1cc(C(F)(F)F)cc(C(F)(F)F)c1)N1CCC2(CCCN(c3ncccn3)C2)CC1", "activity change, negative = inhibition": -18.2}
{"compound": "CN(C)c1ncc2ncc(=O)n(Cc3cccs3)c2n1", "activity change, negative = inhibition": -12.8}
{"compound": "CCOc1ccc2nc3cc(N=Nc4ccc(N)nc4N)ccc3c(N)c2c1", "activity change, negative = inhibition": 4.95}
